# Assay results published in PubChem BioAssay (NCATS).
# Inconclusive results are not listed. Entries that show only a call come without a potency. More than one record can exist for a structure, and the calls need not agree. Activity calls are given as the source filed them. Unless noted, the call rests on the fitted dose curve; in most records, active means well fitted curve in the direction sought with a large enough effect; inconclusive means small, poorly fitted or top-dose-only effect, or another doubt; inactive means no such curve, though single readings can be large; an effect the other way counts as inactive or inconclusive.
# Experiments:
# [1] = qHTS of Trypanosoma Brucei Inhibitors: LOPAC Validation (AID 624147)
# In short: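 Readout: single end-point luminescence (Kinase-Glo Plus, 10 min). Reaction conditions were TbPYK/substrate plus 130 uM ADP, 45 min at RT, pH 7.2 TEA buffer. No-enzyme wells served as controls, and data were normalized before concentration-response fitting.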
# [2] = target: Glucagon-like peptide 1 receptor (Homo sapiens) (UniProt P43220); experiment: qHTS of GLP-1 Receptor Agonists: LOPAC Validation (AID 624148);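 further: luminescence from a luciferase reporter switched on by cAMP; higher luminescence signal means agonism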
# Glucagon-like peptide 1 receptor (Homo sapiens), sequence (P43220 whole entry, looked up): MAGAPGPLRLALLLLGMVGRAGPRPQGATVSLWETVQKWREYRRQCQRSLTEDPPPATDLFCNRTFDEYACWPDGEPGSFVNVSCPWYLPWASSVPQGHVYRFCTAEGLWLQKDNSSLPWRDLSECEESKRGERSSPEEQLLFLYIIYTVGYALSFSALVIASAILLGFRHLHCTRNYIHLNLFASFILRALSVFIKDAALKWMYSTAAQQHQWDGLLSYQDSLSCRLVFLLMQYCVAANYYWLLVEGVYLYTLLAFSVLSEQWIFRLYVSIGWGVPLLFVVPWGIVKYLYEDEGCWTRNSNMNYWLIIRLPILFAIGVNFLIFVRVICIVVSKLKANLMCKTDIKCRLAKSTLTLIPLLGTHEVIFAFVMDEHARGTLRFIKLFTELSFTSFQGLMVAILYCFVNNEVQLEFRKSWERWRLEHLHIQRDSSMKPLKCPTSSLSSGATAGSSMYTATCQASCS
# In short: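 Agonism scored as increased luciferase luminescence driven by cAMP in HEK293 clones carrying GLP-1R. Cells settled 12 hours, received compound for 4-6 hr at 37 deg C, 5% CO2, and were read after 12 min detection reagent at RT.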
# [3] = qHTS of Nrf2 Activators: LOPAC Validation (AID 624149)
# In short: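 Luminescence read-out of ARE-luciferase activation: AREc32_Fluc cells treated with compounds for 24 hr at 37 deg C, then lysed with Steady-Glo for 30 min at room temperature before reading.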
# [4] = HTS Assay for Allosteric Antagonists of the Human D2 Dopamine Receptor: Hit Validation in HTRF (AID 624455);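 further: stable D1 dopamine receptor cell line scored for blocking the D1 response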
# In short: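 First, antagonism was screened by calcium flux in a force-coupled, inducible Hek293 Trex D2 line challenged with EC80 dopamine. Hits then went into an HTRF assay in cells stably expressing D1, testing inhibition of the D1 response.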
# [5] = Cytotoxicity counterscreen for NFkB agonists and antagonists (AID 624476);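 further: cells exposed to compound for 48 hours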
# [6] = qHTS Assay for Identification of Small Molecule Agonists for NFkB Signaling Pathway. (AID 624478);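 further: compounds tested together with TNF alpha at its EC50 of 10 pM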
# In short: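 ME-180 cervical carcinoma, stable NFkB-RE beta-lactamase reporter; 1000 cells/well, overnight attachment; cpd + TNF alpha 10 pM final, 5 h 37 C; LiveBLAzer 2 h RT; FRET 460/530 nm, ex 405 nm.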
# [7] = qHTS Assay for Identification of Small Molecule Antagonists for NFkB Signaling Pathway. (AID 624479; calls by dose curve;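 further: pathway stimulated with TNF alpha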)
# [8] = Cell Proliferation Assay against the TMD8 Cell Line (AID 651645); conditions: TMD8 DLBCL cell line proliferation/viability; at 46.1 µM (top of the series) unless noted;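 further: cells exposed to compound for 48 h before reading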
# In short: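 Viability by CellTiter-Glo after 48 h compound exposure of 500 log-phase TMD8 cells per well (RPMI, 5% FBS). Percent activity scaled between DMSO (100%) and 9.2 uM final bortezomib (0%).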
# [9] = Cell Proliferation Assay against the HBL1 Cell Line (AID 651646); conditions: HBL1 DLBCL cells; at 46.1 µM (top of the series) unless noted;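 further: cells exposed to compound for 48 h before reading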
# In short: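 Luminescent ATP read-out (CellTiter-Glo) after 48 h compound exposure of HBL1 cells at 37 °C; percent activity was scaled between DMSO as 100% and 9.2 uM bortezomib (final) as 0%.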
# [10] = target: Glutaminase kidney isoform, mitochondrial (Homo sapiens) (UniProt O94925); experiment: qHTS for Inhibitors of Glutaminase (GLS): LOPAC Validation (AID 624146); further: nearly all actives have a fitted effect of over 60% in size; further: potency means the concentration at half of the fitted maximal effect
# Glutaminase kidney isoform, mitochondrial (Homo sapiens), sequence (O94925 whole entry, looked up, canonical isoform): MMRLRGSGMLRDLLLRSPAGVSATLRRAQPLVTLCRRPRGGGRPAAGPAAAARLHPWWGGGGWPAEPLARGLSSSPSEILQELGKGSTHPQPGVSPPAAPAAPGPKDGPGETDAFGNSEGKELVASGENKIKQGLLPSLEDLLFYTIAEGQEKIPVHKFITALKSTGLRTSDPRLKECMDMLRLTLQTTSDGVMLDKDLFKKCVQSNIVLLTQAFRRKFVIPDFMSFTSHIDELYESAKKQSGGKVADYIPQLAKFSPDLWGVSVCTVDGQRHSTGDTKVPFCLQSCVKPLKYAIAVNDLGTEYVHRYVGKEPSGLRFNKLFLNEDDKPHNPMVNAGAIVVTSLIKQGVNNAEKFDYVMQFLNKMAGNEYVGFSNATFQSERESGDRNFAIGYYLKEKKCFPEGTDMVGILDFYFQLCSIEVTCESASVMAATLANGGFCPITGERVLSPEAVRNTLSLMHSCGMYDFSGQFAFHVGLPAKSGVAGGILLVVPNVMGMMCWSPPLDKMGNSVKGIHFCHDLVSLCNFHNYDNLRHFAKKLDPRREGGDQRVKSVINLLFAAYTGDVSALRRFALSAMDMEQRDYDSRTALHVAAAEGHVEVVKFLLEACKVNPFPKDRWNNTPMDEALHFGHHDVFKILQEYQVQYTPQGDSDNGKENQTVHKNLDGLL
# In short: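 hKGA in 45 mM KH2PO4 (pH 8.2), 0.02% Tween-20 with compound, then 1mM L-Glutamine (stock as added) plus glutamate oxidase/HRP/Amplex red coupling mix. Fluorescence read initially and after 30 min at RT; signal change reflects glutamate formation.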
smiles,measurement,setting,value
CC1=C(CC(=O)O)c2cc(F)ccc2/C1=C\c1ccc(S(C)=O)cc1 (stereo not given),outcome,[1],inactive
same,outcome,[2],inactive
same,outcome,[3],inactive
same,outcome,[4],inactive
NC(=O)c1ncn([C@@H]2O[C@H](CO)[C@@H](O)[C@H]2O)c1N,outcome,[5],inactive
same,outcome,[6],inactive
same,outcome,[7],inactive
same,viability (% of control),[8],128%
same,"viability, percent of control",[9],159%
CC(CN1c2ccccc2Sc2ccccc21)N(C)C (stereo not given),outcome,[1],inactive
same,outcome,[2],inactive
same,outcome,[3],inactive
same,outcome,[4],inactive
CNCCCC1c2ccccc2C=Cc2ccccc21,Potency,[10],inactive
same,outcome,[1],inactive
same,outcome,[2],inactive
same,outcome,[3],inactive
same,outcome,[4],inactive
CNCC(O)c1ccc(O)c(O)c1 (stereo not given),Potency,[10],inactive
same,outcome,[1],inactive
same,outcome,[3],inactive
Nc1cc(=O)[nH]c(N)n1,Potency,[10],inactive
same,outcome,[1],inactive
same,outcome,[2],inactive
same,outcome,[3],inactive
same,outcome,[4],inactive
CSc1ccc2c(c1)N(CCC1CCCCN1C)c1ccccc1S2 (stereo not given),outcome,[1],inactive
same,outcome,[2],inactive
same,outcome,[3],inactive
same,outcome,[4],inactive
CC(C)NC[C@H](O)c1ccc(O)c(O)c1,Potency,[10],5.01 µM (active) and inactive
same,outcome,[1],inactive
same,outcome,[3],inactive
COc1ccc(Cl)cc1C(=O)NCCc1ccc(S(=O)(=O)NC(=O)NC2CCCCC2)cc1,Potency,[10],inactive
same,outcome,[1],inactive
same,outcome,[2],inactive
same,outcome,[3],inactive
same,outcome,[4],inactive
CSc1ccc2c(c1)C(N1CCN(C)CC1)Cc1ccccc1S2 (stereo not given),Potency,[10],inactive
same,outcome,[1],inactive
same,outcome,[2],inactive
same,outcome,[3],inactive
same,outcome,[4],inactive
CC[C@H]1CN2CCc3cc(OC)c(OC)cc3[C@@H]2C[C@@H]1C[C@H]1NCCc2cc(OC)c(OC)cc21,Potency,[10],inactive
same,outcome,[1],inactive
same,outcome,[2],inactive
same,outcome,[3],inactive
same,outcome,[4],inactive
Oc1cn2c(n1)Nc1ccc(Cl)c(Cl)c1C2,viability (% of control),[8],87.9%
same,"viability, percent of control",[9],58.4%
CC(=O)OCC(=O)[C@@]1(O)CC[C@H]2[C@@H]3CCC4=CC(=O)CC[C@]4(C)[C@H]3C(=O)C[C@@]21C,Potency,[10],inactive
same,outcome,[1],inactive
same,outcome,[2],inactive
same,outcome,[3],inactive
same,outcome,[4],inactive
